Bioassay records deposited in PubChem BioAssay by National Center for Advancing Translational Sciences (NCATS).
This is a sample that favours compounds with a hit; in the whole collection about 6.6% have one here.
MCF10A rereplic: A quantitative high throughput screen for small molecules that induce DNA re-replication in MCF 10a normal breast cells; MCF 10A DNA re-replication, Hoechst nuclear intensity, 48 h; Potency, µM (series often up to 46.1 µM), for inactives: at the highest dose activity, positive = re-replication, actives largely listed as activators; actives 2.9% (n = 350,000); AID 624296, 2012; further: % of control where 0% means no effect; nearly all actives have a fitted effect of over 50% in size
RGS4 inh: Inhibitors of Regulator of G Protein Signaling (RGS) 4: qHTS; Regulator of G-protein signaling 4 (Homo sapiens), P49798; Transcreener GDP fluorescence polarization, RGS4-accelerated GTP hydrolysis; Potency, µM (titrated, usually from 114 µM), for inactives: at the highest dose activity change, negative = inhibition, usual class: inhibitors; actives 0.039% (n = 390,000); further: on the % scale 0 is the no-effect control and ±100 the full control effect; nearly all actives have a fitted effect of over 75% in size
Target sequence (P49798 whole entry, looked up): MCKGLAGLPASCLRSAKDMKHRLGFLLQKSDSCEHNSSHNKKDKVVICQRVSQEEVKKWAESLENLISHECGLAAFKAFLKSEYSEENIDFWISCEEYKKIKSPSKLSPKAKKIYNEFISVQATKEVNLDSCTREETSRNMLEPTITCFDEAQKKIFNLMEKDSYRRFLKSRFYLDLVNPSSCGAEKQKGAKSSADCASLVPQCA
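MLSMR compounds (23 nl, pin-transferred) preincubated 10 min at room temperature with a 500nM (2x) first reagent, then RGS4 at 900nM (2x) plus Transcreener GDP mix added; fluorescence polarization (620/688 nm) read before and after 90 min at 30 °C.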
KB-3-1 tox: qHTS assay for MDR1-selective chemotherapeutics: Primary screen using the parental adenocarcinoma cell KB-3-1 | KB-3-1 viability, CellTiter-Glo ATP luminescence, 72 h | Potency, µM (series often up to 46.1 µM), most hits filed as cytotoxic | actives 1.4% (n = 400,000); further: on the % scale 0 is the no-effect control and ±100 the full control effect; nearly all actives have a fitted effect of over 60% in size
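Viability of parental KB-3-1 cells, measured by CellTiter-Glo luminescence, followed a 72 h incubation at 37 °C with pinned compounds in phenol-red-free DMEM containing 10% FBS.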
SW480 rereplic: A quantitative high throughput screen for small molecules that induce DNA re-replication in SW480 colon adenocarcinoma cells; SW480 DNA re-replication, Hoechst DNA content imaging, 48 h; actives 1.8% (n = 340,000); Potency, µM (doses to about 46.1 µM), for inactives: top-dose re-replication activation, actives largely listed as activators; further: % of control where 0% means no effect; nearly all actives have a fitted effect of over 55% in size
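Hoechst fluorescence of nuclei (405 nm excitation, 500-530 nm emission) measured by plate-scanning imager after 48 hr compound exposure at 37 C; re-replication scored as increased number of nuclei with elevated intensity.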
KB-V1 MDR tox: qHTS assay for MDR1-selective chemotherapeutics: Primary screen using the drug-selected MDR subline cells KB-V1; KB-V1 MDR cells viability, CellTiter-Glo, 72 h; actives 3.4% (n = 400,000); Potency, µM (highest dose often 46.1 µM), actives largely listed as cytotoxic; further: on the % scale 0 is the no-effect control and ±100 the full control effect; nearly all actives have a fitted effect of over 60% in size
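KB-V1, DMEM (no phenol red) + 10% FBS; cpd pin-transferred, titration series; 72 h, 37 degrees C; CellTiter-Glo, luminescence. Data normalized, curve-fit.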
PTAP TSG101 blk: qHTS Assay for Iinhibitors of HIV-1 Budding by Blocking the Interaction of PTAP/TSG101 | Tumor susceptibility gene 101 protein (Homo sapiens), Q99816 | Fluorescence polarization, FITC-PTAP peptide / Tsg101 binding | Potency, µM (highest dose often 115 µM), inactives show at the highest dose activity change, negative = inhibition, actives largely listed as inhibitors | 340,000 tested, under 10 active; active means well fitted inhibition curve with a large enough effect in the main read-out, with a control signal flat, not every such curve was filed as active; inconclusive means small, poorly fitted or top-dose-only effect, or effect the other way, or a change in a side signal; inactive means no such curve, though single readings can be large or run the other way; further: % of control where 0% means no effect
Target sequence (Q99816 whole entry, looked up): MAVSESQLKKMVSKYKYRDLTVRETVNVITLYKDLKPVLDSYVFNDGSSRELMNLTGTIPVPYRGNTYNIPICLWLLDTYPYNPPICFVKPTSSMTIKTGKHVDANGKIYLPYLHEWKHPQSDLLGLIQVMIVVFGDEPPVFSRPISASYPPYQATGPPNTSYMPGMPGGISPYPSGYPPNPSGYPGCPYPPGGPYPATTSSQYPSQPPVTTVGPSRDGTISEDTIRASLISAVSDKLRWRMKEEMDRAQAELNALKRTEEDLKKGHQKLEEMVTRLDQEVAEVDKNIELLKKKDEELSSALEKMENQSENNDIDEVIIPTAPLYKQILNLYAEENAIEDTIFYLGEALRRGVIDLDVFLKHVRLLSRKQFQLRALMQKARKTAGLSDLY
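Fluorescence polarization binding of Tsg101 binding domain (10 uM final) to FITC-labeled PTAP peptide (50 nM final) in HEPES pH 7.5 buffer with NaCl, Tween 20, EDTA, TCEP. Compounds added before peptide; binding 20 min at RT.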
Numbers without * were called inactive; i = inactive; u = inconclusive; x = no result shown; ! = not confirmed by another sample; [ ] = remark or other dose. Unless noted, the call rests on the fitted dose curve; in most records, active means well fitted curve in the direction sought with a large enough effect; inconclusive means small, poorly fitted or top-dose-only effect, or another doubt; inactive means no such curve, though single readings can be large; an effect the other way counts as inactive or inconclusive. Potency means the concentration at half of the fitted maximal effect.

SMILES | MCF10A rereplic | RGS4 inh | KB-3-1 tox | SW480 rereplic | KB-V1 MDR tox | PTAP TSG101 blk
CCn1c(C(=O)N2CCC(C(=O)N3CCN(c4cc(C)ccc4C)CC3)CC2)cc2sccc21 | x | -1.0% | i | x | i | x
COc1ccc(NC(=O)c2c(C)nn(Cc3ccccc3)c2Cl)cc1S(=O)(=O)N1CCOCC1 | 2.06µM* | 31.3% | i | 13.7% | i | -3.8%
C/C(=N\Nc1cc(N2CCOCC2)nc(C)n1)c1cccc([N+](=O)[O-])c1 | -14.4% | -14.1% | u | -69.0% | u | -0.1%
COc1cc2c(cc1OC)CN(c1ccc3ccccc3n1)CC2 | u | -19.1% | i | 1.7% | i | -0.7%
CCC(CC)C(=O)Nc1nnc(S(=O)(=O)N(C)c2cc(C)cc(C)c2)s1 | x | 24.5% | x | x | x | x
COc1ccc(NC(=O)CCc2c(C)nc3c(c2C)c(=O)n(C)c(=O)n3C)c(OC)c1 | x | -12.6% | i | x | i | x
CC(C)Oc1ccc(C(=O)N2CCC(c3nc4ccccc4s3)CC2)cc1 | x | -12.3% | i | x | i | x
COc1ccccc1C(=O)Nc1ccccc1N1CCOCC1 | -5.2% | -30.9% | i | -6.6% | i | -2.7%
Cc1c(C(=O)Nc2ccc(F)c(Cl)c2)sc2nc3n(c(=O)c12)CCC3 | x | 11.1% | i | x | u | x
CCOc1ccc(NC(=O)c2oc3ccccc3c2NC(=O)c2ccc(OC)cc2OC)cc1 | x | -6.7% | i | x | u | x
COc1ccc(OC)c(S(=O)(=O)Nc2ccc3oc4c(c3c2)C(=O)CCC4)c1 | 2.8% | -4.5% | i | 5.3% | 23.1µM* | -2.5%
COC(=O)[C@]12CCCCC=C1N(Cc1cccc3ccccc13)C(=O)[C@H](CC(=O)NCCC(C)C)C2 | x | x | u | x | 18.4µM* | x
COc1ccccc1[C@]1(C)ON(c2ccccc2C(F)(F)F)C1=O | 14.2% | 3.4% | i | 9.3% | u | -3.4%
CC1CCN(CC(=O)Nc2ccc(S(=O)(=O)N3CCCCC3)cc2)CC1 | 2.31µM* | 18.3% | i | 11.9% | i | -8.7%
NS(=O)(=O)c1ccc(NC(=S)NC(=O)c2ccc(Br)o2)cc1 | 0.5% | u | i | -2.2% | i | -1.3%
COc1ccc(C(C)=O)cc1CSc1nc2ccccc2c(=O)n1-c1ccccc1C | 4.5% | -10.5% | i | 3.8% | 20.6µM* | -2.0%
CCCOP(=O)(OCCC)c1c([N+](=O)[O-])cc(C(F)(F)F)cc1[N+](=O)[O-] | u | 16.5% | u | 18.4µM* | u | -0.4%
CCOC(=O)Nc1nc(-c2ccccc2)c(C(=O)c2ccccc2)s1 | 1.16µM* | 6.5% | 0.82µM* | 0.92µM* | 1.16µM* | 3.9%
COc1cc(C(=O)/C=C/c2cccnc2)c([N+](=O)[O-])cc1OC | 23.1µM* | -44.1% | u | 4.9% | i | 4.4%
COc1ccc(S(=O)(=O)c2c(C(=O)c3ccc(C)c(C)c3)cnc3ccc(C)cc23)cc1 | x | -9.6% | i | x | i | x
COC(=O)COc1cccc2c(=O)n(CC(=O)NCc3ccc(F)cc3)ccc12 | 10.3µM* | 4.8% | 1.46µM* | 5.8µM* | u | -0.3%
COc1cccc(C(=O)Oc2cc3c4c(c2)C(C)=CC(C)(C)N4C(=O)C3=O)c1 | u | u | i | 4.11µM* | i | -5.8%
O=C(Nc1ccc2sccc2c1)Nc1nnc(-c2ccncc2)s1 | x | x | i | x | i | x
CCOCCCn1c(=NC(=O)c2cccs2)c(C#N)cc2c(=O)n3cccc(C)c3nc21 | 9.2µM* | -5.4% | i | u | u | -4.5%
CCCN(C(=O)c1noc2c1COc1ccc(C)cc1-2)c1ccc(Cl)c(Cl)c1 | x | -20.9% | i | x | i | x
SMILES | MCF10A rereplic | RGS4 inh | KB-3-1 tox | SW480 rereplic | KB-V1 MDR tox | PTAP TSG101 blk
C=C1CC2C(=O)N(Cc3cc(OC)ccc3OC)C(C(=O)OCC)C1N2C (centres undefined) | x | 18.4% | x | x | x | x
CCc1nc(SCC(=O)Nc2ccccc2Cl)n[nH]1 | -4.5% | 19.2% | i | 9.2µM* | i | -8.4%
OC(CNCc1ccc(-c2ccccc2)cc1)c1ccccc1 (centres undefined) | 18.4µM* | 7.4% | u | 18.4µM* | u | 0.7%
CCCCC(NC(=O)Cc1c(C)c2cc3c(-c4ccccc4)coc3c(C)c2oc1=O)C(=O)O (centres undefined) | 20.6µM* | -16.0%[56.9 µM] | i | -4.4% | u | -6.1%
COc1cccc(N(CC(=O)NC2CCCCC2)C(=O)c2snc(C(N)=O)c2N)c1 | 6.0% | -7.0% | i | -4.8% | u | 0.2%
CCCn1c2ccc(C)cc2c2n[nH]c(=S)nc21 | 1.5% | -40.8% | i | 14.6µM* | i | -4.6%
COc1cccc(/C=N/NC(=O)c2cc3c(OC)cccc3[nH]2)c1O | -0.1% | -46.1% | u | 9.2µM* | u | -3.1%
O=C1/C(=C/c2ccncc2)SC(=S)N1N1CCOCC1 | 2.0% | -46.8% | i | -9.3% | i | -1.6%
Cc1ccccc1NC(=O)CSc1nc2nccnc2c(=O)n1CCc1c[nH]c2ccccc12 | x | -38.1% | x | x | x | x
O=[N+]([O-])c1ccc(-c2cc3ccccc3[nH]2)cc1 | x | x | i | x | i | x
Fc1ccc(-n2cc(-c3ccccc3)c3c(N4CCOCC4)ncnc32)cc1 | u | -3.6% | i | 14.1% | u | -1.3%
